Results taken from PubChem BioAssay AID1159580 (chemical genetic matrix, 2015).
In all, about 5,500 compounds went through this assay and about 2,000 (36%) were called active. Inconclusive results (about 18%) are left out. No stated cut-off is given here; in the data, active means normalized growth mostly below about 0.91 (no sharp cut-off); inconclusive means no clear call, values can overlap the other calls; inactive means mostly above about 0.92. This is one part of the list.

Assay: chemical genetic growth profiling, strain panel (AID 1159580);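 further: tested at 20 µM; growth read once vehicle control cultures reached saturation at 30 °C; 1 = growth at the plate median or of vehicle wells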
Details: S. cerevisiae deletion strains, growth OD

Measured: normalized growth

CCCCCCCCCCC[C@@H](C[C@H]1OC(=O)[C@H]1CCCCCC)OC(=O)[C@@H](CC(C)C)NC=O
inactive: locus YAL013W, strain DEP1, stronger effect = lower value 1.05 | locus YAL021C, strain ccr4, stronger effect = lower value 1.01 | locus YAL026C, strain drs2, stronger effect = lower value 1.05 | locus YAL030W, strain snc1, stronger effect = lower value 1.03 | locus YBL061C, strain skt5, stronger effect = lower value 1.02 | locus YBR009C, strain hhf1, stronger effect = lower value 1.04 | locus YBR021W, strain FUR4, stronger effect = lower value 1.05 | locus YBR023C, strain chs3, stronger effect = lower value 0.994 | locus YBR171W, strain sec66, stronger effect = lower value 1.06 | locus YBR229C, strain ROT2, stronger effect = lower value 1.02 | locus YBR231C, strain swc5, stronger effect = lower value 0.965 | locus YBR279W, strain paf1, stronger effect = lower value 1 | locus YCL011C, strain gbp2, stronger effect = lower value 1.05 | locus YCL016C, strain dcc1, stronger effect = lower value 1.01 | locus YCL029C, strain bik1, stronger effect = lower value 1.03 | locus YCL061C, strain MRC1, stronger effect = lower value 1.05 | locus YCL069W, strain vba3, stronger effect = lower value 1.05 | locus YCR088W, strain abp1, stronger effect = lower value 1.02 | locus YDL005C, strain med2, stronger effect = lower value 1.03 | locus YDL035C, strain GPR1, stronger effect = lower value 1.05 | locus YDL040C, strain nat1, stronger effect = lower value 1 | locus YDL074C, strain BRE1, stronger effect = lower value 1.05 | locus YDL101C, strain DUN1, stronger effect = lower value 1.02 | locus YDL134C, strain PPH21, stronger effect = lower value 1.02 | locus YDL185W, strain tfp1, stronger effect = lower value 0.992 | locus YDL192W, strain arf1, stronger effect = lower value 1.03 | locus YDR001C, strain nth1, stronger effect = lower value 1.05 | locus YDR069C, strain doa4, stronger effect = lower value 1.02 | locus YDR101C, strain arx1, stronger effect = lower value 1.03 | locus YDR137W, strain rgp1, stronger effect = lower value 0.978 | locus YDR150W, strain NUM1, stronger effect = lower value 1.06 | locus YDR159W, strain sac3, stronger effect = lower value 1.01 | locus YDR162C, strain NBP2, stronger effect = lower value 1.02 | locus YDR195W, strain ref2 1.02 | locus YDR297W, strain sur2, stronger effect = lower value 1.04 | locus YDR318W, strain mcm21, stronger effect = lower value 1.01 | locus YDR334W, strain swr1, stronger effect = lower value 1.03 | locus YDR335W, strain msn5, stronger effect = lower value 1.05 | locus YDR388W, stronger effect = lower value 1.02 | locus YDR392W, strain spt3, stronger effect = lower value 1.1 | locus YDR502C, strain sam2, stronger effect = lower value 1.03 | locus YEL003W, strain gim4, stronger effect = lower value 1.02 | locus YEL037C, strain rad23, stronger effect = lower value 1.06 | locus YEL061C, strain CIN8 (second series), stronger effect = lower value 1.04 | locus YEL061C, strain CIN8, stronger effect = lower value 1.01 | locus YER015W, strain faa2, stronger effect = lower value 1.02 | locus YER016W, strain bim1, stronger effect = lower value 1.01 | locus YER110C, stronger effect = lower value 1.02 | locus YER111C, strain swi4, stronger effect = lower value 1.06 | locus YER155C, strain BEM2 (second series), stronger effect = lower value 1.07 | locus YER155C, strain BEM2, stronger effect = lower value 1.03 | locus YER167W, strain BCK2, stronger effect = lower value 1.02 | locus YFR010W, strain ubp6, stronger effect = lower value 1.05 | locus YGL078C, strain dbp3, stronger effect = lower value 1.03 | locus YGL086W, strain mad1, stronger effect = lower value 1.01 | locus YGL167C, strain pmr1, stronger effect = lower value 0.994 | locus YGL173C, strain kem1, stronger effect = lower value 1.04 | locus YGL227W, strain vid30, stronger effect = lower value 1.02 | locus YGL240W, strain doc1, stronger effect = lower value 1.06 | locus YGL248W, strain PDE1, stronger effect = lower value 1.03 | locus YGL253W, strain hxk2, stronger effect = lower value 1.04 | locus YGR078C, strain PAC10, stronger effect = lower value 1.05 | locus YGR135W, strain pre9, stronger effect = lower value 1.02 | locus YGR252W, strain gcn5, stronger effect = lower value 1.08 | locus YHR013C, strain ard1, stronger effect = lower value 1.03 | locus YHR027C, strain rpn1, stronger effect = lower value 1.05 | locus YHR030C, strain SLT2, stronger effect = lower value 1.04 | locus YHR079C, strain IRE1 (second series), stronger effect = lower value 1 | locus YHR094C, strain hxt1, stronger effect = lower value 1 | locus YHR129C, strain ARP1, stronger effect = lower value 1.04 | locus YHR142W, strain chs7, stronger effect = lower value 1.04 | locus YHR200W, strain rpn10, stronger effect = lower value 1.03 | locus YIL066C, strain RNR3, stronger effect = lower value 1.03 | locus YIL073C, strain SPO22, stronger effect = lower value 1.06 | locus YIL125W, strain kgd1, stronger effect = lower value 1 | locus YIR030C, strain dcg1, stronger effect = lower value 1.03 | locus YJL092W, strain hpr5, stronger effect = lower value 1.04 | locus YJL095W, strain BCK1 (second series), stronger effect = lower value 1.03 | locus YJL095W, strain BCK1, stronger effect = lower value 1.05 | locus YJL115W, strain asf1, stronger effect = lower value 1.06 | locus YJL129C, strain trk1, stronger effect = lower value 1.04 | locus YJL134W, strain LCB3, stronger effect = lower value 1.02 | locus YJL154C, strain vps35, stronger effect = lower value 1.07 | locus YJL164C, strain tpk1, stronger effect = lower value 1.04 | locus YJL166W, strain qcr8, stronger effect = lower value 1.04 | locus YJL168C, strain set2, stronger effect = lower value 1 | locus YJL187C, strain SWE1 (second series), stronger effect = lower value 1.03 | locus YJL187C, strain SWE1, stronger effect = lower value 1.04
